Holding throughout (type): functional
The subject of test [1] is Plasmodium falciparum. The experiment in a line: GSK_TCMDC: Inhibition of Plasmodium falciparum 3D7 in whole red blood cells, using parasite LDH activity as an index of growth. Test compounds present at 2uM.
Test [2] deals with Plasmodium falciparum. As to the kind of experiment: GSK_TCMDC: Inhibition of Plasmodium falciparum Dd2 in whole red blood cells, using parasite LDH activity as an index of growth. Test compounds present at 2uM.
The test system of test [3] is HepG2. As to the kind of experiment: GSK_TCMDC: Percent inhibition of human HepG2 cell line. Test compounds present at 10uM.

The Inhibition is the change of the read-out against control, counted positive when it falls. For `CC(C)c1ccc(NC(=O)NCC2CCCN(CCCCCNC(=O)/C=C/c3ccc(Cl)c(Cl)c3)C2)cc1` (configuration not stated), the Inhibition stood at 98% in test [1], 6% in test [2] and 87% in test [3].
For the compound `Cc1nnsc1C(=O)Nc1ccc(-c2cccc(-c3nc4cc(F)ccc4[nH]3)c2)cc1`, the Inhibition in test [1] is reported as 96%; in test [2], 27%; in test [3], 44%.
As for `Cc1cn(CC(=O)Nc2cccc(-c3cccc(-c4nc5cc(C(F)(F)F)ccc5[nH]4)c3)c2)c(=O)[nH]c1=O`, the Inhibition in test [1] amounted to 92%; in test [2] it was 51%; in test [3] it was 15%.
With `O=C1c2ccccc2C(=O)N1c1ccc(S(=O)(=O)N2CCOCC2)cc1`, the Inhibition is recorded as 94% in test [1], 0% in test [2] and 0% in test [3].
For `CC(C)(C)c1ccc(CN2CCC(NC(=O)c3ccc(-c4cccc(C(F)(F)F)c4)s3)CC2)cc1.O=C(O)C(F)(F)F`, the Inhibition in test [1] is reported as 100%; in test [2], 96%; in test [3] it was 97%.
Consider `O=C(C=Cc1ccc(Cl)c(Cl)c1)NCCCCCN1CCC(CCCNC(=O)c2sc3ccccc3c2Cl)CC1`, for which the Inhibition in test [1] amounted to 93%; in test [2] it was 40%; in test [3], 99%.
For `O=C(NC1CCCCCC1)C1CCCN(C(=O)c2ccc(O)c(-c3ccc(Cl)c(Cl)c3)c2)C1` (configuration not stated), in that order: 98%, 21% and 5%.
Regarding `O=C(NC1CC1c1ccccc1)N(CCCn1ccnc1)Cc1csc(-c2ccc(CNCc3ccccc3)cc2)n1.O=C(O)C(F)(F)F` (configuration not stated), the Inhibition is 96% in test [1], 20% in test [2] and 6% in test [3].
In the case of `CCCc1ccc(NC(=O)c2cccc(CN3CCCN(Cc4cccc(C#N)c4)CC3)c2)cc1.O=C(O)C(F)(F)F`, the figures for the Inhibition in test [1], in test [2] and in test [3] were 85%, 0% and 20%, respectively.
`COc1c(C2CCN(CCCCNC(=O)c3ccc(-c4ccc(C#N)cc4)c(O)c3)CC2)ccc2c1CCCC2.Cl`: the Inhibition in test [1] was 100%; in test [2], 78%; in test [3], 35%.
In the case of `CC(NCCc1cccc(Cl)c1)C(O)c1ccc(OCCCCCCOc2ccc(C(O)C(C)NCCc3cccc(Cl)c3)cc2)cc1` (configuration not stated), the results for the Inhibition in test [1], in test [2] and in test [3] were 100%, 100% and 96%, respectively.
Turning to `Cl.c1ccc(-c2ccc3c(Nc4ccc5[nH]ncc5c4)ccnc3c2)nc1`, the Inhibition is listed as 100% in test [1], 99% in test [2] and 99% in test [3].
With `CC(C)N(Cc1cnc(N)c(C#N)n1)c1ccc(Cl)c(Cl)c1`, the figures for the Inhibition in test [1], in test [2] and in test [3] were 97%, 63% and 0%, respectively.
On to `O=C(Nc1ccc(Oc2ccccc2)cc1)N[C@H]1CCN(Cc2ccc(OCCCN3CCCCC3)cc2)C1`, for which the results for the Inhibition in test [1], in test [2] and in test [3] were 100%, 6% and 13%, respectively.
In the case of `O=C(O)C(F)(F)F.OCCN1CCN(Cc2ccc(-c3ccc(-c4nc5cc(C(F)(F)F)ccc5[nH]4)s3)cc2)CC1`, the Inhibition in test [1] is recorded as 100%; in test [2], 99%; in test [3], 65%.
`Cc1cc(C)n(-c2nc(Nc3cccc(C(F)(F)F)c3)nc(-n3nc(C)cc3C)n2)n1`: the Inhibition in test [1] is recorded as 99%; in test [2] it was 88%; in test [3], 0%.
`O=c1ccc(CNc2nc(NCCc3ccccc3)nc3ccc(Cl)cc23)c[nH]1`: the Inhibition was 99% in test [1], 16% in test [2] and 9% in test [3].
For `Cc1cc(N2CCCC2)nc(Nc2ccc(NC(=O)c3ccc(Br)o3)cc2)n1`, in that order: 99%, 57% and 17%.
For `CN1CCC(NCc2ccc(-c3ccc(S(=O)(=O)NC4CCC4)s3)cc2)CC1.O=C(O)C(F)(F)F`, in that order: 92%, 31% and 31%.
With `CNC(=O)c1cc(S(=O)(=O)N2CCN(c3ccccn3)CC2)cs1`, the Inhibition in test [1] is 99%; in test [2], 100%; in test [3] it was 0%.
Regarding `CCOC(=O)NC1=NC(C)(C)N(OCc2cccc3c2ccc2ccccc23)C(NC(=O)OCC)=N1`, the Inhibition is 98% in test [1], 3% in test [2] and 3% in test [3].
Regarding `NC1CCN(c2nc(NCCCc3ccc(O)cc3)nc(NCc3ccccc3-c3ccc(C(F)(F)F)cc3)n2)CC1.O=C(O)C(F)(F)F`, the Inhibition was determined as 100% in test [1], 88% in test [2] and 15% in test [3].
As for `Nc1ncc(-c2ccc3nccc(-c4ccncc4)c3c2)cc1S(=O)(=O)N1CCOCC1`, the Inhibition is listed as 100% in test [1], 99% in test [2] and 39% in test [3].
On to `CC(C)c1ccc(NC(=O)c2ccc(C(=O)NC3CCN(Cc4ccccc4)CC3)cc2)cc1.O=C(O)C(F)(F)F`, for which the Inhibition in test [1] was 88%; in test [2], 7%; in test [3], 30%.
With `CN1CCCC1CCNc1ncc2c(-c3ccc(NC(=O)Nc4cc(C(F)(F)F)ccc4F)cc3)nn(C)c2n1.O=C(O)C(F)(F)F` (configuration not stated), the values for the Inhibition in test [1], in test [2] and in test [3] were 96%, 72% and 74%, respectively.
`NC(=O)C1CCN(Cc2ccc(-c3ccc(-c4nc5cc(F)ccc5[nH]4)cc3)cc2)CC1.O=C(O)C(F)(F)F`: the results for the Inhibition in test [1], in test [2] and in test [3] were 100%, 100% and 12%, respectively.
On to `Cc1cccc(C(=O)Nc2ccnc(N3CCC(N(C)Cc4cccc(C#N)c4)CC3)c2)c1.O=C(O)C(F)(F)F`, for which the Inhibition was 100% in test [1], 52% in test [2] and 5% in test [3].
On to `CCN(CC)CCN(Cc1ccc(-c2ccc(C(F)(F)F)cc2)cc1)C(=O)Cn1c(CCc2ccccc2F)nc(=O)c2ccccc21.O=C(O)C(O)C(O)C(=O)O`, for which the Inhibition in test [1] is listed as 95%; in test [2], 54%; in test [3], 39%.
Take `c1cc2[nH]c(CCCc3nc4cc(C5=N[C@H]6CCCC[C@H]6N5)ccc4[nH]3)nc2cc1C1=N[C@@H]2CCCC[C@@H]2N1`: the Inhibition in test [1] was determined as 85%; in test [2], 84%; in test [3], 10%.

The record behind these values is ChEMBL document CHEMBL1157539, “Thousands of chemical starting points for antimalarial lead identification” (Nature, 2010).
